Test [1] is described as follows: inhibitors of TNFa-induced NFkB p65 translocation, primary screen, imaging, HUVEC, MLSMR starter and 10KST1 sets (AID 438;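 active = inhibition above 20% together with a positive visual image hit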;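 also: compound added about 3h40 before a 20 min TNFalpha stimulation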;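 as to inhibition: signal is the nuclear over cytoplasmic p65 intensity ratio per well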). The conditions noted are these: HUVEC TNFa-induced p65 nuclear translocation; cell count: measured here: nuclei count (cytotoxicity indicator), at 2.08 µM; inhibition: at 2 µM, stronger effect = higher value, 0% TNFa-plus-vehicle, 100% no-TNFa wells.
Test [2] is described as follows: inhibitors of mutant huntingtin aggregation, primary screen, imaging, exon1htt(103Q)mCFP cells, high-content imaging (AID 483;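 active = visual image review flags a hit and inhibition of aggregation exceeds 20%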;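 also: compound exposure lasted 3 days before fixation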;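 as to nuclei count: percent of the per-plate median nuclei count of sample wells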). The conditions noted are these: exon1htt(103Q)mCFP cell line, aggregate imaging, at 2 µM; inhibition of aggregation: stronger effect = higher value; nuclei count: measured here: cell count, toxicity.
Test [3] is described as follows: inhibitors of E-selectin induction by TNFa, primary screen, imaging, HUVEC, immunofluorescence, MLSMR starter and 10KST1 sets (AID 487;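 active = visually confirmed hit in the image check and inhibition above 20%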;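 as to inhibition: signal is fraction of cell area covered by stained E-selectin grains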;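 as to nuclei count: 100% = median nuclei count of all wells on the same plate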). The conditions noted are these: HUVEC TNFalpha-induced E-selectin immunofluorescence imaging, at 2 µM; inhibition: stronger effect = higher value; nuclei count: measured here: cell number, toxicity.
Test [4] concerns the target Voltage-gated potassium channel subunit beta-2 (Rattus norvegicus) (UniProt P62483). In words: KvBeta enzyme negative modulators, primary screen, biochemical, NADPH fluorescence (AID 622).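 Also: slope of raw intensity against log time taken from 70 to 1610 s.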 The conditions noted are these: recombinant KvBeta, 4-cyanobenzaldehyde reduction, at 10 µM, stronger effect = higher value.
Test [5] has the same target. As to the kind of experiment: KvBeta positive modulators, primary screen, biochemical, NADPH fluorescence (AID 623;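 active = NADPH fluorescence slope more negative than the mean of all samples by about 3 SD, 99.7% confidence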;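 also: fluorescence intensity change per second fitted from 20 to 320 s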). The conditions noted are these: Recombinant KvBeta, NADPH fluorescence decrease slope, 10 min; at 10 µM; stronger effect = lower value.
The target of test [6] is Alpha-2C adrenergic receptor (Homo sapiens) (UniProt P18825). In words: modulators of alpha2C/GIRK thallium flux, primary screen, cell-based, HEK293 alpha2C/GIRK1/2 (AID 624;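 active = fluorescence slope after compound addition differing from the mean of all screened samples at 99.7% confidence, in either direction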;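 also: slope of fluorescence ratio to pre-addition baseline per second over 15 to 24 s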). The conditions noted are these: thallium flux BTC fluorescence, at 10 µM, actives lie on both sides.
The nature of test [7]: inhibitors of Sendai virus-induced IRF3 signaling, primary screen, TLR/RLR signaling modifier project, cell-based, Sendai virus stimulus, luciferase, 10K MLSCN set (AID 602276;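 active = inhibition at or above 50% at 10 µM; inactive = inhibition below 50%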;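 also: firefly luciferase from ISG56 promoter only with Renilla not read in this screen; 0% = Sendai virus plus DMSO and 100% = medium plus DMSO without virus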). The conditions noted are these: HEK293 RL24 IRF3 luciferase reporter, at 10 µM, stronger effect = higher value.
A short description of test [8]: inhibitors of poly I:C-induced TLR3 signaling, primary screen, cell-based, poly I:C stimulus, luciferase, 10K MLSCN set (AID 602277;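 active = inhibition of the reporter signal at or above 50%; inactive = inhibition below 50%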). The note with it: HEK293-TLR3 RL24 IRF3 luciferase reporter, at 10 µM, stronger effect = higher value. In general terms: A reporter such as luciferase makes a cellular process visible.

The source of these data is PubChem BioAssay.

Usually inhibition stands for the relative decrease from the control value, in per cent.

Calls of active or inactive are those of the source.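 The calls were made as follows, unless noted: active = fluorescence slope higher than the sample average by over 3 SD (cut at about -0.22 in these data, passing the limit was not always enough); inactive = the rest.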

Voltage-gated potassium channel subunit beta-2 (Rattus norvegicus), sequence (P62483 whole entry, looked up): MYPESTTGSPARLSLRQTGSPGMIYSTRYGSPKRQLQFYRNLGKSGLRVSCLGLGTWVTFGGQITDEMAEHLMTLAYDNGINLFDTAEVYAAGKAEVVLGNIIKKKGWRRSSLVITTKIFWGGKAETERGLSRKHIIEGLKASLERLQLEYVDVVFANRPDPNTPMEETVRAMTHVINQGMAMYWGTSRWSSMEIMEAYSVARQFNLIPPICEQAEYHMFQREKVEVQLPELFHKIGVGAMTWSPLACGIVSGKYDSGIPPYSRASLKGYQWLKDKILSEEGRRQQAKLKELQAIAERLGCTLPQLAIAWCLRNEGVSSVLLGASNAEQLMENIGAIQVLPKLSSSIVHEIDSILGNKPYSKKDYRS
Alpha-2C adrenergic receptor (Homo sapiens), sequence (P18825 whole entry, looked up): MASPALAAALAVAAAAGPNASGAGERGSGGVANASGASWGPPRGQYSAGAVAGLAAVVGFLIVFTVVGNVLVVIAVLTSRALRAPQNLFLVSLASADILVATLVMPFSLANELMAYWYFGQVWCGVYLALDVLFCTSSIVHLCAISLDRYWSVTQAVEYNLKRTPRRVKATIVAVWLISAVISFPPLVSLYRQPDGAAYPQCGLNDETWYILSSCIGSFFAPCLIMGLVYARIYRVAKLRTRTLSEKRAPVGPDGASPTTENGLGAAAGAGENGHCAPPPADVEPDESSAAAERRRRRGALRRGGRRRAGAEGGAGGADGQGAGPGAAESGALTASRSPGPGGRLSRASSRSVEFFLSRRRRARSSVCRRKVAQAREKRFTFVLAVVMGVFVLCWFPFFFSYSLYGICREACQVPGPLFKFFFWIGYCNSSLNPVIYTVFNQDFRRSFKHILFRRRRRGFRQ

For `CCOC(=O)c1cc(C(C)(C)C)oc1CN`, the cell count in test [1] came out at 667. Besides, the inhibition in test [1] is -1% (inactive); in test [3], -1.1% (inactive); in test [7] it was 15.2% (inactive); in test [8], 21.7% (inactive). In addition, the inhibition of aggregation in test [2] is 1.2% (inactive). In addition, the nuclei count amounted to 98.7% in test [2] and 102% in test [3]. Besides, in test [4], the fluorescence slope was -0.495 (inactive). The NADPH fluorescence slope in test [5] is -4.4e-05 (inactive). For the same compound, the slope in test [6] is 0.00475 (inactive).
Consider `CC(Oc1ccc(Cl)cc1Cl)C(=O)Nc1ncccn1` (stereo not given), for which the cell count in test [1] was determined as 433. The inhibition is 2.5% (inactive) in test [1], 51.5% (inactive) in test [3], -4.61% (inactive) in test [7] and -6.91% (inactive) in test [8]. For the same compound, in test [2], the inhibition of aggregation was -1% (inactive). For the same compound, the nuclei count in test [2] worked out at 102%; in test [3], 124%. The fluorescence slope in test [4] was -0.409 (inactive). Besides, in test [5], the NADPH fluorescence slope was 9.1e-05 (inactive). The slope in test [6] is 0.006 (inactive).
With `C=CCn1c(SCC(=O)c2cc(C)n(C(C)COC)c2C)nc2sc(C)c(C)c2c1=O` (stereo not given), the cell count in test [1] turned out to be 357. The inhibition in test [1] was 3% (inactive); in test [3] it was -1.2% (inactive); in test [7] it was 7.26% (inactive); in test [8], 22.9% (inactive). For the same compound, the inhibition of aggregation in test [2] was -8.9% (inactive). Besides, the nuclei count is 99.9% in test [2] and 100% in test [3]. Also, the fluorescence slope in test [4] is -0.459 (inactive). Moreover, in test [5], the NADPH fluorescence slope was 1e-05 (inactive). Also, in test [6], the slope was 0.00515 (inactive).
As to `Cc1cc(C)cc(NC(=O)C2CCCN(c3nccc(C)n3)C2)c1` (stereo not given), in test [1], the cell count is 373. In addition, the inhibition in test [1] is -6% (inactive); in test [3], -57.3% (inactive); in test [7] it was 9.71% (inactive); in test [8] it was 18.5% (inactive). Besides, in test [2], the inhibition of aggregation is -20.4% (inactive). For the same compound, the values for the nuclei count in test [2] and in test [3] were 115% and 117%, respectively. The fluorescence slope in test [4] was -0.463 (inactive). Further, in test [5], the NADPH fluorescence slope was -8.4e-05 (inactive). Moreover, the slope in test [6] is 0.00586 (inactive).
For `Cc1ccc(CCNC(=O)C2CCCN(S(=O)(=O)c3cnc[nH]3)C2)cc1` (stereo not given), the cell count in test [1] was found to be 603. Further, the inhibition in test [1] was -0.2% (inactive); in test [3], -89.2% (inactive); in test [7], 1.87% (inactive); in test [8] it was 18% (inactive). Also, the inhibition of aggregation in test [2] was -6.4% (inactive). For the same compound, the nuclei count in test [2] was 99.1%; in test [3], 135%. Moreover, the fluorescence slope in test [4] was -0.577 (inactive). The NADPH fluorescence slope in test [5] is -1.4e-06 (inactive). Also, the slope in test [6] was 0.00614 (inactive).
As to `COc1ccc(CCNC(=O)c2ccc(N3CCCC3=O)cc2)cc1OC`, the cell count in test [1] amounted to 472. Further, the inhibition is -19% (inactive) in test [1], -26% (inactive) in test [3], 8.09% (inactive) in test [7] and 20.6% (inactive) in test [8]. Also, the inhibition of aggregation in test [2] is 43.9% (active). Also, the nuclei count in test [2] was 62.2%; in test [3], 89.1%. Also, the fluorescence slope in test [4] is -0.453 (inactive). For the same compound, the NADPH fluorescence slope in test [5] is -0.000105 (inactive). Also, the slope in test [6] was 0.00604 (inactive).
Regarding `COCC(C)NC(=O)NC(=O)c1ccc(Cl)cc1` (stereo not given), the cell count in test [1] amounted to 715. Moreover, the inhibition in test [1] is 0.4% (inactive); in test [3], -67.6% (inactive); in test [7], 14.1% (inactive); in test [8] it was 12.5% (inactive). Also, the inhibition of aggregation in test [2] was 10.2% (inactive). Also, the nuclei count in test [2] came out at 100%; in test [3], 98.3%. In addition, the fluorescence slope in test [4] was -0.476 (inactive). Further, the NADPH fluorescence slope in test [5] is 2.1e-05 (inactive). For the same compound, in test [6], the slope is 0.00585 (inactive).
In the case of `COC(=O)c1ccccc1NC(=O)N1CCCC1`, the cell count in test [1] was 380. The inhibition was -0.9% (inactive) in test [1], -45.5% (inactive) in test [3], -4.5% (inactive) in test [7] and 0.116% (inactive) in test [8]. In addition, the inhibition of aggregation in test [2] is 0.5% (inactive). Also, the results for the nuclei count in test [2] and in test [3] were 99.5% and 115%, respectively. Besides, the fluorescence slope in test [4] is -0.434 (inactive). The NADPH fluorescence slope in test [5] is -3.7e-06 (inactive). Moreover, the slope in test [6] was 0.00581 (inactive).
`CCCC(CCC)C(=O)NCCN1CCOCC1`: the cell count in test [1] turned out to be 412. For the same compound, the inhibition in test [1] was -2% (inactive); in test [3], -22.1% (inactive); in test [7], 11% (inactive); in test [8], 28.6% (inactive). Besides, the inhibition of aggregation in test [2] was 6.3% (inactive). The nuclei count in test [2] was determined as 97%; in test [3], 90.6%. Besides, the fluorescence slope in test [4] is -0.494 (inactive). Further, in test [5], the NADPH fluorescence slope is -3.5e-05 (inactive). The slope in test [6] is 0.0054 (inactive).
`O=C(Oc1ccccc1)c1cccc(COC(=O)c2cnccn2)c1`: the cell count in test [1] was determined as 385. For the same compound, the inhibition was -1.6% (inactive) in test [1], 20.7% (inactive) in test [3], 5.8% (inactive) in test [7] and 3.65% (inactive) in test [8]. For the same compound, the inhibition of aggregation in test [2] is 7.9% (inactive). Also, the values for the nuclei count in test [2] and in test [3] were 103% and 105%, respectively. In addition, the fluorescence slope in test [4] is -0.425 (inactive). In addition, the NADPH fluorescence slope in test [5] is -5.1e-05 (inactive). The slope in test [6] was 0.00507 (inactive).
